About 8,800 targets were measured; listed, in parts, are those with a hit and a random draw of the rest. About 0.5% of all pairs of compound and target were hits. A number with no mark means an inactive call.

UniProt O43399, sequence (O43399 whole entry, looked up): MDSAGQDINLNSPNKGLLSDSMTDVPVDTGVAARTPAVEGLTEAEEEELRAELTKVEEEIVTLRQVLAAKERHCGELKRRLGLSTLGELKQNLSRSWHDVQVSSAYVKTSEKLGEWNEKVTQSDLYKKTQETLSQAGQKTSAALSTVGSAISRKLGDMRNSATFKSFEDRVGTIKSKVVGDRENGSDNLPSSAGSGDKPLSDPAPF
UniProt Q9UGU0, sequence (Q9UGU0 whole entry, looked up): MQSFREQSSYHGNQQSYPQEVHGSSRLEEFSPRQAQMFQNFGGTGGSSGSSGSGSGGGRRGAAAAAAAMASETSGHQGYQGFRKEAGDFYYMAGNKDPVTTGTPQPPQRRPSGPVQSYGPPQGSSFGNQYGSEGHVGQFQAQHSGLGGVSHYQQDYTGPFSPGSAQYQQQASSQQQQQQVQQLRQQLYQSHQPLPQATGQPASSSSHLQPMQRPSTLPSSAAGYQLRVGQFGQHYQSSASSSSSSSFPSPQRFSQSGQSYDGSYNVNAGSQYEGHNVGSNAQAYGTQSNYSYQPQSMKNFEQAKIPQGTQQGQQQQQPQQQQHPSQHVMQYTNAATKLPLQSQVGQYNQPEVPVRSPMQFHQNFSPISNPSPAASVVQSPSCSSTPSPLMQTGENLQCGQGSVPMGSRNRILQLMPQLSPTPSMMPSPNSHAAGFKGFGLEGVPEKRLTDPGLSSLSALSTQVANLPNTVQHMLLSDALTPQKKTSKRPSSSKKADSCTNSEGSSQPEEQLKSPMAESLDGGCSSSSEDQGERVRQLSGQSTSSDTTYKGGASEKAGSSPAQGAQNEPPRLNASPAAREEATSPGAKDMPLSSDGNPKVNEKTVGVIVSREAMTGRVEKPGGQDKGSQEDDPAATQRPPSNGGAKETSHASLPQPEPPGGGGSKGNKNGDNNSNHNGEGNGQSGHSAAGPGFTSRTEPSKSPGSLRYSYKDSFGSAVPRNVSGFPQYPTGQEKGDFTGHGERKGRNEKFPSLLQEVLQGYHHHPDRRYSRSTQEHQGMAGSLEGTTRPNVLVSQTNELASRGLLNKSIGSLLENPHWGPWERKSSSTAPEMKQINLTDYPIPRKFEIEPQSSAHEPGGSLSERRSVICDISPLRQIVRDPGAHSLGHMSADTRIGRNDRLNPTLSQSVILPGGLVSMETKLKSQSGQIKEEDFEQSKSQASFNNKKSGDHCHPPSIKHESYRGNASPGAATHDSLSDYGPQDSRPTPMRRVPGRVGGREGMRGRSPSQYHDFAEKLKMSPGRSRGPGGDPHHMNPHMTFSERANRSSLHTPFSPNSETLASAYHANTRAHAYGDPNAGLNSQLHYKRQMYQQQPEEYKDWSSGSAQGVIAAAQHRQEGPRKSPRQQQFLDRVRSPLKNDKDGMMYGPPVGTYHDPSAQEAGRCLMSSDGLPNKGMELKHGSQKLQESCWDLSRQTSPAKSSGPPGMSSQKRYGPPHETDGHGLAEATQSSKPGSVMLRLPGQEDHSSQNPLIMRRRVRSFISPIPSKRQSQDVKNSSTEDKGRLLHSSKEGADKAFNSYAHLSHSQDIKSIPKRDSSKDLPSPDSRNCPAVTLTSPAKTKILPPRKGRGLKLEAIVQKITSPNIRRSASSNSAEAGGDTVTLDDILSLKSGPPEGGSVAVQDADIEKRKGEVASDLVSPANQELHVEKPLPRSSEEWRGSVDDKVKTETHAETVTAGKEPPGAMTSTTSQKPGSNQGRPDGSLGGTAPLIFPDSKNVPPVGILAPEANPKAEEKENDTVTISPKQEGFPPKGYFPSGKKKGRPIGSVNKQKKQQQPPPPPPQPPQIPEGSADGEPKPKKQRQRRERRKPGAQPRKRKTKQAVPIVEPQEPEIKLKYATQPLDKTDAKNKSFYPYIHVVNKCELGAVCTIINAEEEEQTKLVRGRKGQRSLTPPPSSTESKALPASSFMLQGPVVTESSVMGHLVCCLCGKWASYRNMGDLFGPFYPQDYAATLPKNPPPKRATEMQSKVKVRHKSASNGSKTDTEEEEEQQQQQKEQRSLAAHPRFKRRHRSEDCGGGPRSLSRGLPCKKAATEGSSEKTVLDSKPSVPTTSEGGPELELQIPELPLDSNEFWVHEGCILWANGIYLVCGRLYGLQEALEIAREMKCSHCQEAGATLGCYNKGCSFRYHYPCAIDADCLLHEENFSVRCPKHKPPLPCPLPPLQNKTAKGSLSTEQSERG
UniProt Q6N022, sequence (Q6N022 whole entry, looked up): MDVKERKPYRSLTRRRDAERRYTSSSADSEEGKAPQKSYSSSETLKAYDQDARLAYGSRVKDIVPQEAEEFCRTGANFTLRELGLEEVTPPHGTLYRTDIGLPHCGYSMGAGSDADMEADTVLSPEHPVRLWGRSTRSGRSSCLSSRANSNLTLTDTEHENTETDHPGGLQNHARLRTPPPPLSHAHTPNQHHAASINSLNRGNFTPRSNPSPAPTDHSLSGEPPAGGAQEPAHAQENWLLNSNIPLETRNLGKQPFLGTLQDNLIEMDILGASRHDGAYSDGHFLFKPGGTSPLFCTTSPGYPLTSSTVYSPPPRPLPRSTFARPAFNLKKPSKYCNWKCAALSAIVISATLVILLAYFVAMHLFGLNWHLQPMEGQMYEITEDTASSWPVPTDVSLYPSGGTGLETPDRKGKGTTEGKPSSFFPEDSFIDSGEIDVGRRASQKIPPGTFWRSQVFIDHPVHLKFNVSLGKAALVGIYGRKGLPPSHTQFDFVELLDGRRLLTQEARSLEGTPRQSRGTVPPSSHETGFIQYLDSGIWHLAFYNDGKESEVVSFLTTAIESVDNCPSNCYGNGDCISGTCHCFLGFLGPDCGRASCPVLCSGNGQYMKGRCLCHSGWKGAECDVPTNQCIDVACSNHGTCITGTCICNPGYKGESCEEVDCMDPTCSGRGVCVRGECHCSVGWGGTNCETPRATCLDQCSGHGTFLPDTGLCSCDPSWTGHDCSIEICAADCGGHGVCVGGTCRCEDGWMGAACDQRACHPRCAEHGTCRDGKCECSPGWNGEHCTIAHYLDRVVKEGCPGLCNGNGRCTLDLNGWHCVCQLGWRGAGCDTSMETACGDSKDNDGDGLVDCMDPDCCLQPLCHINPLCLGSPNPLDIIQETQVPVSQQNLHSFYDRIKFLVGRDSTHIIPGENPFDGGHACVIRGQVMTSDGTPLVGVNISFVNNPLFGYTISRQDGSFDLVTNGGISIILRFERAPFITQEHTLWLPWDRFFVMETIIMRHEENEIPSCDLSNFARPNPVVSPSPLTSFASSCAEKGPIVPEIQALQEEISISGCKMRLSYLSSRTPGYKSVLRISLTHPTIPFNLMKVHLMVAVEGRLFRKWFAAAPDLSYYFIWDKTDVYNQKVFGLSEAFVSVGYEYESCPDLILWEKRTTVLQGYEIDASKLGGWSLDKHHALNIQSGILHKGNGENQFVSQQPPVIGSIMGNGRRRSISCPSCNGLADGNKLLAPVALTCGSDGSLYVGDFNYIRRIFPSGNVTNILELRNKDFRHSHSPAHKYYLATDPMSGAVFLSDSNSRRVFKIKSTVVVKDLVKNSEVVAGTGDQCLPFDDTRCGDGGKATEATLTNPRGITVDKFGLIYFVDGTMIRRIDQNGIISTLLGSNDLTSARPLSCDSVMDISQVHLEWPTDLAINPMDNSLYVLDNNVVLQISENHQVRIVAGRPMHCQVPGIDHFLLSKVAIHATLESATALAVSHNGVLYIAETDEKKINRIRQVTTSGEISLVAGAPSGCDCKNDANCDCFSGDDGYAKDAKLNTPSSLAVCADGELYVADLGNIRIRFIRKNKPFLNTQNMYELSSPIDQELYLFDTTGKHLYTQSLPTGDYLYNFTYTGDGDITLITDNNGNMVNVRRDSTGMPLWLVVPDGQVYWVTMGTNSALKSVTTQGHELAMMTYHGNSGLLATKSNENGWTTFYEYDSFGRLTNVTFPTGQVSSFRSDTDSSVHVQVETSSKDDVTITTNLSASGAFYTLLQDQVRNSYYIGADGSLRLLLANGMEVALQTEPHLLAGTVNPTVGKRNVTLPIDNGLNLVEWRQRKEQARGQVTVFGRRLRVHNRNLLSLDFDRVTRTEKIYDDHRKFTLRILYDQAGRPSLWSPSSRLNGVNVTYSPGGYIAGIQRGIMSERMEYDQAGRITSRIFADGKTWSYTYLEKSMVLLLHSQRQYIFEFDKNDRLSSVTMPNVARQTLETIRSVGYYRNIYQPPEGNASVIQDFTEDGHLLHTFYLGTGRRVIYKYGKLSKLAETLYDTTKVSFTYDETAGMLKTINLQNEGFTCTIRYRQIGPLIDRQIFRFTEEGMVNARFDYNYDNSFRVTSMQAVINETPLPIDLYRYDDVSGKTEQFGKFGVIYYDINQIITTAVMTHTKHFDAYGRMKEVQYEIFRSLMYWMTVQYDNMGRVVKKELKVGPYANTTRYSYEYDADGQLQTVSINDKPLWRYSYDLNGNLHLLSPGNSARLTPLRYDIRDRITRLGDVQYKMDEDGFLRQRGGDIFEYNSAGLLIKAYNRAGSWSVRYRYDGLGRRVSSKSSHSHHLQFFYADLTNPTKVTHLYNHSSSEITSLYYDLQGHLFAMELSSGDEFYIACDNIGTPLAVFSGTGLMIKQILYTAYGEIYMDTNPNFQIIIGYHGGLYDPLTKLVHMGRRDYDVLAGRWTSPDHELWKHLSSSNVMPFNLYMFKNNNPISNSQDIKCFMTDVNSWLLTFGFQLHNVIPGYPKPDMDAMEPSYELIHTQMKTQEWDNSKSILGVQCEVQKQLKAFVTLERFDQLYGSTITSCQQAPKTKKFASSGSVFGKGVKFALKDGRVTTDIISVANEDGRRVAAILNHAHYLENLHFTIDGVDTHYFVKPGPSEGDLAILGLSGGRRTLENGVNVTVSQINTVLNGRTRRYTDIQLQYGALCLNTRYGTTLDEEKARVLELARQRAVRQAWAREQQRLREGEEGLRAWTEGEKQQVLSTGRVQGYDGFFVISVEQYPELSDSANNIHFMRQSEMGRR
UniProt P62328, sequence (P62328 whole entry, looked up): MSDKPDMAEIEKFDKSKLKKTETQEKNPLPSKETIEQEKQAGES

Compound in this experiment: CC1=C(SC2=C1C(=N[C@H](C3=NN=C(N32)C)CC(=O)N)C4=CC=C(C=C4)Cl)C
Nature of the experiment: log2 fold change, soluble protein after heating vs DMSO (PISA); higher = thermal stabilisation; K562 lysate, 10 uM; active = over 0.2 and 3.5 SD of the protein, either way, in both replicates (recomputed). A digest of the protocol: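 Quantification was by TMTpro 16plex LC-MS/MS with equalised channel sums, applied to the supernatant after 21,000xg for 90 min. Samples were crude K562 extract at 1 mg/mL protein in PBS pH 7.4 with 1 mM MgCl2, treated with 10 μM compound for 30 min, heated for 3 min across 48°C-58°C, pooled and brought to 0.5% NP-40 at 4°C. Values are log-two fold changes in thermal stability relative to solvent controls, from duplicates.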
On to TASP1 (UniProt Q9H6P5), for which the log2 fold change was 0.205.
In the case of TUBB6 (UniProt K7ES63) it was 0.02.
In the case of TENM4 (UniProt Q6N022) it was 0.174; in that of TUBB4A (UniProt P04350), -0.03.
Next, TMEM161B (UniProt Q8NDZ6): -0.052; TRPM4 (UniProt Q8TD43): 0.114.
On to TM2D3 (UniProt Q9BRN9), for which the log2 fold change was -0.003.
Next, TMSB4X (UniProt P62328): 0.434; TNFAIP3 (UniProt P21580): 0.05; TFPT (UniProt P0C1Z6): -0.078.
In the case of TCF20 (UniProt Q9UGU0) it was -0.063.
In the case of TUBB4A (UniProt M0QYM7), the log2 fold change is -0.162.
Take TLE3 isoform 5 (UniProt Q04726): the log2 fold change was -0.454 (active).
Next, TFPI (UniProt P10646): -0.116; TUBA4A (UniProt C9JQ00): -0.225.
With TPD52L2 isoform 3 (UniProt O43399), the log2 fold change is 0.135.
Next, TNIK isoform 5 (UniProt Q9UKE5): -0.009.
